Source: PubChem BioAssay
Values without a mark were called inactive. The source made the active and inactive calls.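 The calls were made as follows, unless noted: active = mean inhibition over 43.08%, the solvent-only control mean plus 3 SD; inactive = the rest.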

Key:
[1] = molecular target: Nuclear receptor coactivator 3 (Homo sapiens) (UniProt Q9Y6Q9); test: SRC3 coactivator transcriptional activity inhibitors, confirmation, cell-based, luminescence, quadruplicate (AID 588792); conditions: HEK293 GAL4-SRC3 luciferase reporter, at 3.6 µM, hits give high values;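 also: 0% = DMSO treated cells and 100% = gossypol at 36 µM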
[2] = test system: transactivating tegument protein VP16 (Human herpesvirus 1), Gal4-VP16 luciferase reporter; test: VP16 transactivation inhibitors, counter-screen for SRC3 inhibitor project, cell-based, luminescence, high throughput (AID 588794; in the data active = inhibition above about 30%); conditions: mammalian cells, VP16-driven luciferase reporter luminescence; at 3.6 µM; hits give high values

Nuclear receptor coactivator 3 (Homo sapiens), sequence (Q9Y6Q9 whole entry, looked up, the tested form may be a part): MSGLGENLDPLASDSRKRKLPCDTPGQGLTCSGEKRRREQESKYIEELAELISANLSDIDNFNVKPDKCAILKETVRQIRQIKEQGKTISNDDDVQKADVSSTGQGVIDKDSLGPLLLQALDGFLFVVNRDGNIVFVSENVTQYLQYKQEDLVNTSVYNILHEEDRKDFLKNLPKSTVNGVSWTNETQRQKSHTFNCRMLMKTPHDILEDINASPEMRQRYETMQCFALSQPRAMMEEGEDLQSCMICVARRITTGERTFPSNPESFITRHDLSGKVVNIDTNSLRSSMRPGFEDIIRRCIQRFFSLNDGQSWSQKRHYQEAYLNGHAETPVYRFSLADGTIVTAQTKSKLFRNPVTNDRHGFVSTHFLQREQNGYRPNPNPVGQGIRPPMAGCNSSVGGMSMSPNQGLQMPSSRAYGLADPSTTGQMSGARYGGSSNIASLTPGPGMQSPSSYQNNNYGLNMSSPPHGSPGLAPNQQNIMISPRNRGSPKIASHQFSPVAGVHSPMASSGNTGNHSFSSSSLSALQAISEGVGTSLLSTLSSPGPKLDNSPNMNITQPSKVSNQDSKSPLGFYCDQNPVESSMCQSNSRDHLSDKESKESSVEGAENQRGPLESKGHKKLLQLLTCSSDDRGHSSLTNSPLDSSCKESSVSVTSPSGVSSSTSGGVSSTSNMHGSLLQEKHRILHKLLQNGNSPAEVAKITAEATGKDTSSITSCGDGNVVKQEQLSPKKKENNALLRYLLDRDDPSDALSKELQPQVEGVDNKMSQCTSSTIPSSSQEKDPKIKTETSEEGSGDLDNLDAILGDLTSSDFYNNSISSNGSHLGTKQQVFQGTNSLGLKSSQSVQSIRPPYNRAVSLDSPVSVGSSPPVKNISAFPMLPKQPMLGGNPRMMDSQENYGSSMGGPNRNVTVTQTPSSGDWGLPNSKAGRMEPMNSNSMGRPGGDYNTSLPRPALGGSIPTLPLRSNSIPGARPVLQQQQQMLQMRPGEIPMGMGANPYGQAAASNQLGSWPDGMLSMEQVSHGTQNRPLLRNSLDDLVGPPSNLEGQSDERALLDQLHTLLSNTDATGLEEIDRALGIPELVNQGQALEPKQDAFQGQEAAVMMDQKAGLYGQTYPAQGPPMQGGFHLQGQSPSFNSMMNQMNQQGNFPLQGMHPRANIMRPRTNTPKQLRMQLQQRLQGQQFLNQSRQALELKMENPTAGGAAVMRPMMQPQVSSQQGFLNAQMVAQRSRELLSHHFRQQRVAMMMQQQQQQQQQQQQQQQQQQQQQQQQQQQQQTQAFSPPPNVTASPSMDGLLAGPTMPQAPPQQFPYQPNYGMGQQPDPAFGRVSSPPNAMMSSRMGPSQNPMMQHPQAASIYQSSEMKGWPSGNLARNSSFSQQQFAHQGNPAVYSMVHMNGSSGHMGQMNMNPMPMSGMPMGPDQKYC

Compound	inhibition [1]	inhibition [2]
Cc1ccc(-c2c[n+](Cc3cccc(Cl)c3)c3n2CCC3)cc1	-6.57%	18.4%
O=C(COc1ccc(Cl)cc1)Nc1ccc(C(=O)NCc2cccnc2)cc1	55.6% (active)	-24.6%
CC(C)NC(=O)N(C)C[C@H]1Oc2ccc(NS(=O)(=O)c3ccc(Cl)cc3)cc2CC(=O)N([C@@H](C)CO)C[C@@H]1C	5.62%	-1.86%
CCOc1ccc(OCC)c(NC(=O)CN(C)S(=O)(=O)c2cccc3nsnc23)c1	1.36%	0.62%
Cc1nc(Nc2ccc3c(c2)OCCO3)c2nnn(Cc3ccccc3Cl)c2n1	22.1%	-3.54%
CCSc1nnc(NC(=O)C(CC)(C(F)(F)F)C(F)(F)F)s1	7.54%	19.6%
O=C(Cc1ccccc1)N/N=C/c1cc(Br)cc(Cl)c1O	19.8%	16.4%
O=C1OCCC1Sc1nnc(-c2ccc(Cl)cc2Cl)o1 (configuration not stated)	0.88%	1.16%
Cc1cc2[nH]c3c4ccccc4nc(C)c3c2cc1C	20.5%	33.8% (active)
CCOc1ccc(S(=O)(=O)N2CCN(C(=O)COc3ccc(Br)cc3)CC2)cc1	14.4%	14.7%
COc1ccc(-c2ncncc2-c2ccc(Cl)cc2)c(O)c1	25.1%	22.8%
Cc1ccc(/C=C/C(O)=C2/C(=O)N(C)C3(C)CC2c2ccccc2O3)cc1 (configuration not stated)	20.3%	30.3% (active)
NC(=O)CC(NC(=O)c1cccc(Br)c1)c1ccc(NC2CCN(Cc3ccccc3)CC2)c([N+](=O)[O-])c1 (configuration not stated)	-3.11%	-4.06%
COc1ccc(N/N=C2/CCCCC2=O)cc1	-38.4%	21%
COc1ccc(Cl)cc1C(=O)Nn1c(-c2cccs2)nc2ccccc2c1=O	25.5%	22.1%
COc1ccc(NC(=O)c2cc(C3CC3)nc3c2cnn3C(C)C)cc1OC	-12.8%	-3.62%

Compound	inhibition [1]	inhibition [2]
CCc1ccc([C@@H]2CC(=O)[C@@H]3CN(S(=O)(=O)c4ccccc4C)[C@H](c4ccc(Cl)cc4)C[C@@H]3N2S(=O)(=O)c2ccc(C)cc2)cc1	15.5%	4.71%
CSc1ncccc1C(=O)NCc1nnc2ccccn12	3.35%	-2.69%
CCOC(=O)c1c(-c2ccccc2)oc2ccc(O)c(CN3CCOCC3)c12	-5.57%	4.57%
CC(C)(CC(=O)O)CC(=O)Nc1cc(C(F)(F)F)cc(C(F)(F)F)c1	6.02%	-7.34%
COc1cccc(CNC(=O)c2cc3c(c(-c4cccc(-c5cccc(C#N)c5)c4)n2)[C@H](CCO)N(S(=O)C(C)(C)C)C3)c1 (some centres not stated)	-23%	0.36%
COc1cccc(N2CCN(CC(=O)Nc3ccccc3C(=O)NCc3ccccc3)CC2)c1	-32.3%	7.53%
Cc1cc(SCC(=O)N/N=C/c2ccc(O)cc2O)c(C)cc1Br	20.6%	23.2%
CCOC(=O)C(=O)NNc1ccc(C)cc1	-7.17%	4.76%
O=S(=O)(NC1=NCCC1)c1cccc(NS(=O)(=O)c2ccc(OC(F)(F)F)cc2)c1	-6.28%	-8.52%
O=C(Nc1ccc2c(c1)CCC2)C1CCN(c2c3c(nc4ncnn24)CCC3)CC1	13.5%	13.2%
Cc1ccc(NC(=O)c2cccc(S(=O)(=O)NCc3ccccc3)c2)nc1	-3.03%	6.44%
COc1ccc(CN(Cc2cccn2C)S(=O)(=O)c2ccc(C)cc2)cc1	1.22%	-4.15%
CCOC(=O)c1c(C)[nH]c(C(=O)N/N=C\c2ccccc2O)c1C	11.6%	12.8%
CCCC(=O)NC(NC(=S)Nc1ccc(N=Nc2ccccc2)cc1)C(Cl)(Cl)Cl (configuration not stated)	3.89%	18.1%
CN1OC[C@@H]2CN(C(=O)c3ccc(-c4ccccc4)cc3)[C@H](c3ccc(-c4cccc(F)c4)cc3)C[C@@H]21	-6.51%	18.4%
